Rows were chosen to be rich in hits. Some 7.5% of all compounds tested hit in one or more screens of this group.
Rab9 prom act = Rab9 promoter activation | Huh7 Rab9 promoter-luciferase reporter, luminescence, 24 h | Potency, µM (highest dose often 9.22 µM), usual class: activators | actives 2.8% (n = 320,000); note: nearly all actives have a fitted effect of over 60% in size
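Measured in stably transfected Huh7 cells bearing a Rab9 promoter–luciferase construct: 24 h compound treatment at 37 °C, followed by luminescence detection.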
SMN2 splice up = increases expression of the SMN2 splice variant | HEK293 SMN2-luciferase splicing reporter, luminescence, 30-36 h | Potency, µM (titrated, usually from 46.1 µM), actives largely listed as activators | actives 2.8% (n = 210,000) | AID 1458; note: nearly all actives have a fitted effect of over 55% in size
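HEK293 cells carry an SMN2 […]–luciferase reporter in which exon 7 inclusion puts luciferase in frame. Cells were plated 10-12 h before compound addition, then incubated 30-36 h at 37C. ONE-Glo luminescence was read; sodium butyrate at 4.5 mM final served as control.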
ELG1 genotoxic = induces genotoxicity in HEK293T cells with luciferase-tagged ELG1; HEK293T ELG1-luciferase reporter, luminescence, 16 h; Potency, µM (highest dose often 46 µM), hits mostly activators; actives 1.3% (n = 330,000); AID 504466; note: nearly all actives have a fitted effect of over 60% in size
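Step 1: seed 2,000 HEK293T ELG1-luciferase cells per well. Step 2: add compound or DMSO, incubate 16 hr at 37 °C. Step 3: ONE-Glo, 30 min at room temperature, read luminescence.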
KinaseGlo FLuc = Kinase-Glo luciferase inhibition (counter-screen). Q27757. Kinase-Glo luciferase, ATP luminescence, 8 min. Potency, µM (top dose mostly 38.3 µM), most hits filed as inhibitors. actives 0.28% (n = 200,000). AID 1379; note: nearly all actives have a fitted effect of over 60% in size
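Inhibition of Kinase-Glo luciferase light generation was assessed at 10 uM ATP in pH 7.2 imidazole buffer, with luminescence measured after eight minutes at ambient temperature.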
FLuc counter = firefly luciferase modulation, counter-screen for miR-21 project; Potency, µM (doses to about 57.5 µM), hits mostly inhibitors; actives 6.9% (n = 360,000); P08659; purified FLuc, Km substrates, luminescence inhibition; AID 588342; note: nearly all actives have a fitted effect of over 55% in size
Target sequence (P08659 whole entry, looked up): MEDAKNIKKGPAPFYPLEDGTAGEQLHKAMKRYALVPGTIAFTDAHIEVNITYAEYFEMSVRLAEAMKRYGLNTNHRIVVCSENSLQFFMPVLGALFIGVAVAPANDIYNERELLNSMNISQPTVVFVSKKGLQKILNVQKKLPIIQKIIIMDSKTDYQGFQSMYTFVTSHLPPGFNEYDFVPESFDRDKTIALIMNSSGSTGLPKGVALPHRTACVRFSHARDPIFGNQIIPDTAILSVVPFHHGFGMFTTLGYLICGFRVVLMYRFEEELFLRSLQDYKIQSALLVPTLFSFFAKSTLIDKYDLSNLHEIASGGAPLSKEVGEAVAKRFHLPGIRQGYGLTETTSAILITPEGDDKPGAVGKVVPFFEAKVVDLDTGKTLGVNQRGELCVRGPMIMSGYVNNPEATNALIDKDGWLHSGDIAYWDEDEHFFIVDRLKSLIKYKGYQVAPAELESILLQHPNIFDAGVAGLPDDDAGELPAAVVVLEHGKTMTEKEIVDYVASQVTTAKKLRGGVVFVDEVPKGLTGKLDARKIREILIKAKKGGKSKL
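Biochemical qHTS of compounds, final roughly 60 µM downward over six points, against 10 nM purified firefly luciferase using Km concentrations of substrates (10 uM D-luciferin, 10 uM ATP) in Tris acetate pH 7.5 buffer; luminescence output.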
NPC1 prom act = activators of NPC1 promoter; Potency, µM (top dose mostly 9.22 µM), usual class: activators; actives 2.4% (n = 320,000); Huh7 NPC1 promoter luciferase reporter, 24 h; AID 485313; note: nearly all actives have a fitted effect of over 60% in size
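Readout is luciferase luminescence, reflecting NPC1 promoter activation in stably transfected Huh7 cells after 24 h compound exposure at 37 °C in reduced-serum medium with 10% FBS.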
Numbers stand for hits; i = inactive; ? = inconclusive; nt = no result given; [ ] = another dose, or the depositor's remark. Calls come from the whole dose curve; as a rule, active = well fitted curve in the direction sought with a large enough effect; inconclusive = small, poorly fitted or top-dose-only effect, or another doubt; inactive = no such curve, though single readings can be large; an effect the other way counts as inactive or inconclusive.

SMILES	Rab9 prom act	SMN2 splice up	ELG1 genotoxic	KinaseGlo FLuc	FLuc counter	NPC1 prom act
O=C(O)c1ccc(COc2ccc(Cl)cc2)o1	i	11µM	?	i	27µM	i
CCOC(=O)Cc1csc2nc(-c3ccccc3)nn12	i	nt	i	nt	i	i
O=S(=O)(c1cccc(-c2cn3cc(Cl)ccc3n2)c1)N1CCOCC1	i	nt	i	i	?	i
O=C(N/N=C/c1cccc(O)c1)c1ccccc1O	i	nt	?	nt	1.5µM	i
CSc1ccccc1C(=O)Nc1c(C)cccc1C	i	nt	i	nt	i	i
CC1CN(C(=O)N2CCC(C(=O)NCc3ccco3)CC2)c2ccccc2O1 (stereo not drawn)	nt	nt	nt	nt	i	nt
O=C(Nc1ccc2oc(=O)ccc2c1)c1ccc2ccccc2c1	?	nt	i	nt	9.5µM	?
CC(=O)Nc1ccc(Nc2cc(C)nc3c(-c4ccccc4)cnn23)cc1	?	i	1.5µM	i	5.4µM	?
O=C(CCOc1ccccc1)Nc1ccnn1C1CCN(C(=O)CCC(F)(F)F)CC1	i	nt	i	nt	i	i
O=C1/C(=C/c2ccc(O)cc2)SC(=S)N1Cc1cccnc1	i	i	i	i	i	i
Cc1cc(C(=O)NCCC2=CCCCC2)c(C)o1	10µM	11.2µM	?	i	?	1µM
O=C(NNC(=O)c1ccccc1O)c1ccc(Cl)cc1	?	i	?	i	9.53µM	?
O=C(Nn1cnnc1)c1ccncc1	i	nt	i	nt	i	i
COc1ccc(-c2cc3c(=O)n(CC(=O)N4CCCCC4)ncn3n2)cc1	i	nt	i	nt	?	i
Nn1c(SCc2ccccc2)nc2ccccc21	3.2µM	nt	?	nt	19µM	1.8µM
COC(=O)c1ccnc(SCC(=O)c2ccccc2)c1	2.82µM	?	14.6µM	i	3.79µM	3.16µM
COc1cc(Cl)ccc1OCc1cc(C(=O)N2CCCC(OC)C2)no1 (stereo not drawn)	1.8µM	nt	5.8µM	nt	5.4µM	2µM
Cc1ccc(OCc2cc(=O)n3c4c(sc3n2)CCCC4)cc1C	nt	i	nt	nt	?	nt
COc1ccc(NC(=O)NC(=O)c2ccccc2)cc1	0.708µM	nt	?	nt	?	1µM
COc1cccc(NC(=O)c2ccc(CN3CCOCC3)cc2)c1	3.2µM	?	i	i	11µM	4µM
O=C(c1cc2cc3ccc(Cl)cc3nc2o1)N1CCN(c2cccc(Cl)c2)CC1	nt	i	nt	nt	i	nt
COc1cccc(CNC(=O)C(C)n2ncn3cccc3c2=O)c1OC (stereo not drawn)	nt	nt	nt	nt	6µM	nt
Cc1ccccc1NC(=O)OCc1cccnc1Oc1ccc(Cl)cc1	i	i	i	i	i	i
O=C(/C=C/c1ccco1)Nc1cccc(S(=O)(=O)N2CCOCC2)c1	?	i	i	i	16.9µM	i
O=C1OCCC1Sc1nc2ccccc2s1 (stereo not drawn)	i	i	i	i	i	i
SMILES	Rab9 prom act	SMN2 splice up	ELG1 genotoxic	KinaseGlo FLuc	FLuc counter	NPC1 prom act
O=C(Nc1nccs1)c1ccc(Cl)s1	?	i	?	i	?	?
COCCCNC(=O)COC(=O)c1ccc(-c2nc3ccccc3s2)s1	?	12.6µM	i	i	5.36µM	i
COc1cc(NC(=O)c2c(-c3ccc(C)cc3)nnc3ccccc23)cc(OC)c1OC	nt	nt	nt	nt	i	nt
CCOc1ccc(/C=C/c2nc(C#N)c(Nc3ccc(OC)cc3)o2)cc1	nt	i	nt	nt	i	nt
Cc1nnsc1-c1nc2ccccc2[nH]1	i	i	i	i	i	i
COc1ccc(CCNc2nc(-c3ccncc3)cs2)cc1OC	i	nt	i	nt	21.3µM	i
Cc1cccc(OCCSc2nnc(-c3cccs3)o2)c1	nt	nt	nt	nt	i	nt
Cc1cccc(/C=C\c2nc3ccccc3c(=O)[nH]2)c1	?	2.82µM	10.3µM	?	0.849µM	?
Cc1ccc(-c2cc3nn(-c4ccccc4)c(N)c3c(=O)o2)cc1	?	i	i	i	6.01µM	i
COc1cccc(-c2cc(C(=O)NCC3CCCO3)c3cc(Br)cc(C)c3n2)c1 (stereo not drawn)	i	nt	?	nt	2.7µM	i
O=C(NC1CCCCCC1)c1ccc2c(=O)n3c(nc2c1)CCCCC3	2µM	13µM	3.5µM	i	8.5µM	2.8µM
Cc1csc(SCC(=O)Nc2ccc(C)c(F)c2)n1	i	nt	i	nt	nt	i
O=C(/C=C/N1CCOCC1)c1ccc(-c2ccccc2)cc1	3.16µM	?	i	i	10.7µM	1.78µM
CN(C)S(=O)(=O)c1cccc(NC(=O)c2sccc2-c2ccccc2)c1	i	nt	?	nt	i	i
CCn1ncc(/C=C2/SC(=S)NC2=O)c1C	i	i	i	i	15.1µM	i
COC(=O)c1sc(NC(=S)NC(=O)c2cccc(C)c2)nc1C	?	i	?	i	?	i
O=C(Cc1ccccc1)Nc1cc2c(cc1Cl)OCCCO2	2.8µM	nt	?	nt	17µM	3.2µM
O=C(NCCc1ccc(F)cc1)c1ccncc1	i	nt	i	nt	i	i
O=C(NNC(=S)Nc1ccccc1)Nc1ccccc1	i	5.6µM	i	i	?	i
Cc1ccc(C(=O)O/N=C(\N)c2ccccn2)cc1C	0.501µM	nt	0.326µM	nt	0.0953µM	0.316µM
COC(=O)N/N=C/c1cc(C)n(-c2ccccc2)c1C	?	i[1.84 µM]	?	i	8.49µM	i
CC1CN(C(=O)c2cc3ccccc3oc2=O)CC(C)O1 (stereo not drawn)	i	i	i	i	i	i
O=C(Nc1ccc2c(c1)OCCO2)c1cccc(Cl)c1	2µM	nt	?	nt	3µM	3.2µM
Clc1ccccc1/C=C/c1nc(-c2cccnc2)no1	0.63µM	nt	?	nt	1.7µM	1.3µM
Nc1nc(Nc2ccccc2)sc1C(=O)c1ccccc1	?	nt	i	nt	19µM	2.51µM
SMILES	Rab9 prom act	SMN2 splice up	ELG1 genotoxic	KinaseGlo FLuc	FLuc counter	NPC1 prom act
CCCc1nn2c(=O)cc(COC(=O)c3ccccc3NC(=O)c3ccc(Cl)cc3)nc2s1	nt	nt	nt	nt	i	nt
Cc1coc2cc3oc(=O)c(CCC(=O)NCc4ccc(Cl)cc4)c(C)c3cc12	nt	i	nt	nt	i	nt
Cc1ccc(S(=O)(=O)N2CCN(C(=O)c3c(-c4ccccc4)noc3C)CC2)c(C)c1	i	nt	i	nt	i	i
O=C(Nc1cc(Cl)cc(Cl)c1)c1cnn2cccnc12	i	i	i	i	i	i
CCc1ccc(NC(=O)c2cc(CC(C)C)on2)cc1	?	i	16µM	i	2.7µM	i
Cc1ccc(-c2onc(C)c2C)cc1S(=O)(=O)NCc1ccco1	nt	nt	nt	nt	i	nt
O=C(NNc1nc2cc3c(cc2s1)OCO3)c1ccc(F)cc1	i	i	i	i	?	i
Cc1cc(NC(=O)CCc2nc3cccnc3n2Cc2cccs2)ccc1Br	nt	i	nt	nt	i	nt
CCOc1ccc(NC(=O)CCSc2nc(-c3ccc4c(c3)OCO4)cc(C(F)(F)F)n2)cc1	nt	i	nt	nt	i	nt
COc1ccc(C(=O)c2sc(Nc3ccccc3)nc2N)cc1	i	nt	i	nt	i	i

Compound activity deposited in PubChem BioAssay by National Center for Advancing Translational Sciences (NCATS).
